Assay outcomes deposited in PubChem by several laboratories.
In the library only some 3.1% were active in any assay of this set; here they are far more common.
ARNT-TACC3 inh: disruptors of human ARNT/TACC3 interaction; Q9Y6A5; AlphaScreen His-ARNT PAS-B/GST-TACC3 binding, luminescence; TACC3 fragment carries E629A point mutation; inhibition, % at 9.99 µM; 390,000 tested, 0.66% active; AID 623870;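 active means mean inhibition of replicates at least 50% and at least half of replicates each reaching 50%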;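 further: 0% = complete ARNT plus TACC3 wells and 100% = ARNT alone without TACC3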
HSP90 refold inh: blocks HSP90-mediated luciferase refolding in reticulocyte lysate. Rabbit reticulocyte lysate, luciferase refolding luminescence, 3 h. inhibition, % at 5.6 µM. 290,000 tested, 0.91% active. AID 1789;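 active means inhibition above the screen-wide mean plus 3 SD, computed separately per campaign, cut at about 16% in these data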;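 further: 0% = DMSO wells and 100% = 60 µM geldanamycin wells; inhibitors lower the luminescence because luciferase stays unfolded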
HSF1 inhib: HSF1 inhibition. activity change, negative = inhibition, % at 7.5 µM (by protocol). NIH3T3-HGL HSE-luciferase, MG132-induced, luminescence 8 h; stronger effect = lower value. 300,000 tested, 0.77% active;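 active means more than half of replicate wells show activity change below -50%, luminescence cut by over half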;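 further: luciferase reports HSF-1 transcriptional activity via heat shock element; 0% = median of DMSO wells and -100% = zero luminescence signal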
HSF-1 act: increases HSF-1 driven luciferase reporter signal; NIH3T3-HGL HSF-1 luciferase reporter, MG132, 8 h; 100% = twice DMSO control signal; 300,000 tested, 1.7% active; activation, % at 9 µM; AID 504408;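 active means mean replicate activation of at least 50% with a set share of replicates each reaching 50%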;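 further: 0% = median of the neutral control wells and 100% = twice that signal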
HIF activator: HIF pathway transcriptional activation; 300,000 tested, 0.32% active; U2OS HRE-luciferase reporter, luminescence; normalized: DMSO 0%, desferrioxamine 100%; AID 1910; activation, % at 7.5 µM (by protocol);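 active means mean activation of at least 10% of the iron chelator positive control signal, with at least half of replicates also reaching 10%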
An asterisk follows results filed as active; ? = inconclusive; . = not tested or not shown.

SMILES | ARNT-TACC3 inh | HSP90 refold inh | HSF1 inhib | HSF-1 act | HIF activator
CC(C)NC(=O)N(C)C[C@@H]1Oc2c(NS(=O)(=O)c3ccc(Cl)cc3)cccc2C(=O)N([C@@H](C)CO)C[C@@H]1C | 4 | . | . | . | .
C/C(=N\N=C(/N)c1nonc1N)c1ccc2c(c1)OCO2 | -1 | 5 | 53 | 101* | 4
CN(C(=S)NC(=O)/C=C/c1ccc(F)cc1)C1CCCCC1 | 6 | 0 | 32 | 67* | 1
O=S(=O)(NC1c2cccc3cccc(c23)C1N1CCNCC1)c1ccc(Cl)cc1 (configuration not stated) | -10 | -1 | 26 | 61* | 0
C[C@@H]1CN([C@@H](C)CO)C(=O)Cc2cc(NS(=O)(=O)c3ccc(F)cc3)ccc2O[C@H]1CN(C)C(=O)Nc1ccccc1 | 4 | . | . | . | .
Cc1cc(Cl)ccc1OCc1cn2cccnc2n1 | 18 | -5 | 78 | 94* | 4
COc1ccc(Cc2nc(C(=O)Nc3ccccc3)cs2)cc1 | . | -5 | 27 | 59* | 0
Cc1cc(Sc2nnc(/N=C/N(C)C)s2)c2ccccc2n1 | -3 | 4 | . | . | .
COc1cc(-c2c(C#N)c(N)nc(SCc3ccncc3)c2C#N)cc(OC)c1OC | -3 | 2 | -6 | -16 | -1
CC(C)NC(=O)CN(C(=O)CCC(=O)Nc1nccs1)c1ccc2c(c1)OCO2 | 5 | -3 | 22 | 66* | 0
Cc1ccc(-c2cc3nc(-c4ccccc4)cc(N)n3n2)cc1 | . | 2 | 32 | 62* | -42
CN(C)c1ccc(/C=N/NC(=O)c2cccc(N3CCCC3=O)c2)cc1 | 5 | 5 | -82* | -87 | 0
CSCCOC(=O)C1=C(C)NC(=O)NC1c1ccc2c(c1)OCO2 (configuration not stated) | -1 | 10 | 23 | 56* | -1
COCCNC(=O)C(OC(=O)c1cccs1)c1ccccc1 (configuration not stated) | -1 | 0 | -55* | -63 | 0
CCN1CCN(c2nc3c(c(=O)[nH]c(=O)n3C)n2CCSc2nc3ccccc3s2)CC1 | 0 | 3 | -4 | 8 | 0
CNC(=O)C[C@@H]1CC[C@H]2[C@@H](COC[C@@H](O)CN2Cc2ccc(Cl)c(Cl)c2)O1 | 5 | . | . | . | .
Cc1cc(NC(=O)CSc2nnc(COc3cccc(C)c3C)n2Cc2ccco2)no1 | 21 | 1 | 8 | 33 | 0
COc1cccc(N2CCN(C(=S)Nc3ccc(F)cc3)CC2)c1 | -5 | 6 | -3 | -2 | 1
COC(=O)CC1C(=O)NCCN1C(=O)CSc1nnc(Nc2ccc(OC)cc2)s1 (configuration not stated) | 4 | 1 | -8 | 5 | 236*
C[C@H](CO)N1C[C@H](C)[C@H](CN(C)S(=O)(=O)c2cccs2)Oc2ccc(NC(=O)CCC(F)(F)F)cc2C1=O | 3 | . | . | . | .
CCOc1cc(C2NC(=O)NC(C)=C2C(=O)OCc2ccccc2)ccc1O (configuration not stated) | 44* | -4 | . | . | 0
CCC(N=c1cc(-c2ccc(OC)c(OC)c2)oc2ccc(C)cc12)C(=O)O (configuration not stated) | -2 | -2 | ? | -65 | 1
O=C(NCCc1ccc(Cl)cc1)c1ccc2c(c1)OCO2 | -1 | 1 | 64 | 99* | 3
CCOc1ccc(NC(=S)N(Cc2ccc(Cl)cc2)Cc2ccco2)cc1 | -8 | 5 | 121 | 176* | 0
O=C(OCC(=O)N1CCN(C(=O)c2ccco2)CC1)c1cccc(F)c1 | 2 | . | . | . | .
SMILES | ARNT-TACC3 inh | HSP90 refold inh | HSF1 inhib | HSF-1 act | HIF activator
Cc1cccc(NC(=O)CC(C)S(=O)(=O)c2ccc3c(c2)NC(=O)CO3)c1C (configuration not stated) | 2 | 4 | 56 | 105* | 1
O=C(Nc1ccccc1)c1ccc2nc(-c3ccco3)c(-c3ccco3)nc2c1 | 47* | 3 | 22 | 56* | 0
O=C(NCCc1ccc(Cl)cc1)c1cc(S(=O)(=O)N2CCCCC2)c[nH]1 | 3 | 38* | 0 | 10 | 0
CO[C@H]1CN(C)C(=O)c2cc(NS(=O)(=O)CC(F)(F)F)ccc2OC[C@@H](C)N(CC2CCCCC2)C[C@H]1C | -6 | . | . | . | .
Cc1nn(CC(=O)NCc2ccccc2)c(C)c1[N+](=O)[O-] | 0 | -3 | -1 | -3 | 0
CN1CCc2c(sc(/N=C/c3cc(Cl)ccc3O)c2C#N)C1 | 1 | 16 | -52* | -60 | 2
COc1ccc(N2CCN(C(=S)Nc3cccc(OC)c3)CC2)cc1 | -2 | 16 | 2 | 5 | 4
O=C(CSc1ccc(Br)cc1)Nc1ccc(N2CCOCC2)cc1 | -1 | . | 3 | 0 | 0
O=C(c1ccccn1)N(Cc1ccco1)C1(C(=O)NC2CCCC2)CCCCC1 | -2 | 3 | 23 | 61* | 0
